The values that follow come from PubChem BioAssay (Tox21).

Each structure is given as a SMILES string. Several values for one entry are separate records, joined by “and”; a condition that tells them apart may be missing. Identical values can stand only once. Inconclusive results are not listed. Where a structure was tested more than once in an assay, its records may differ in their call. Activity calls are given as the source filed them. Unless noted, the call rests on the fitted dose curve; in most records, active means well fitted curve in the direction sought with a large enough effect in the repeat runs; inconclusive means weak or mixed curves; inactive means no such curve, though single readings can be large; an effect the other way counts as inactive or inconclusive.

Experiment [1] can be described thus: Caspase-3/7 induction in HepG2 cells by small molecules, qHTS assay (AID 1346978). Further: nearly all actives have a fitted effect of over 15% in size. The method in brief:
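Wild-type HepG2 cells, 2,000/well, settled 5 hr at 37 C and 5% CO2, then compound-treated for 17 hr; caspase-3/7 activity read by luminescent Caspase-Glo 3/7 after 30 min at room temperature.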
A general note: In qHTS, concentration-response curves come from the screen itself.

A short description of experiment [2]: Caspase-3/7 induction in CHO-K1 cells by small molecules, qHTS cell viability counter screen (AID 1346979). Further: nearly all actives have a fitted effect of over 35% in size. Further: potency means the concentration at half of the fitted maximal effect. The method in brief: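 To flag cytotoxic compounds, treated CHO-K1 wild-type cells were given CellTiter-Fluor at 16hr and read fluorescently after 1hr at 37C; the caspase-3/7 luminescence was measured in these same wells.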
Experiment [3] can be described thus: Caspase-3/7 induction in CHO-K1 cells by small molecules, qHTS assay (AID 1346980). Further: nearly all actives have a fitted effect of over 15% in size. In outline: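 Wild-type CHO-K1 cells exposed to compounds for 17hr at 37 C, 5% CO2. Caspase-3/7 activity then measured by Caspase-Glo 3/7 luminescence after 30min at room temperature.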
Experiment [4] can be described thus: Caspase-3/7 induction in HepG2 cells by small molecules, qHTS cell viability counter screen (AID 1346981). Further: nearly all actives have a fitted effect of over 30% in size. Further: potency means the concentration at half of the fitted maximal effect. The method in brief: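 Fluorescence read-out of live-cell protease activity (CellTiter-Fluor) after 1 hr with reagent. This was measured in the same wells as the caspase-3/7 luminescence, on HepG2 cells exposed to DMSO-dissolved compounds for 16 hr at 37 C.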

Experiment [5] deals with Nuclear receptor subfamily 1 group I member 2 (Homo sapiens) (UniProt O75469). Briefly: Human pregnane X receptor (PXR) small molecule agonists, qHTS assay (AID 1346982). Further: nearly all actives have a fitted effect of over 35% in size. Further: potency means the concentration at half of the fitted maximal effect. In outline:
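HepG2 PXR-Luc reporter line, 5% charcoal-stripped FBS; 5 hr pre-incubation, compound (DMSO) 24 hr at 37 C/5% CO2; ONE-Glo 30 min RT; luminescence read-out.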

Experiment [6] deals with Nuclear receptor subfamily 1 group I member 2 (Rattus norvegicus) (UniProt Q9R1A7). Briefly: Rat pregnane X receptor (rPXR) activation by small molecules, qHTS assay (AID 1346983). Further: nearly all actives have a fitted effect of over 20% in size. As to conditions: rPXR luciferase reporter cells, One-Glo luminescence, 24 h; max activation: stronger effect = higher value. In outline: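 Cell-based rPXR activation assay: rPXR cells, 2,000 per well, rested 5hr at 37 C, then exposed to compounds in DMSO for 24 hr at 37 C. Luciferase activity read by One-Glo luminescence after 30 min at room temperature.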

Experiment [7] concerns the target Nuclear receptor subfamily 1 group I member 2 (Homo sapiens) (UniProt O75469). Briefly: CYP3A4 induction through human pregnane X receptor (PXR) by small molecules, qHTS assay (AID 1346984). Further: nearly all actives have a fitted effect of over 40% in size. The method in brief:
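HepG2-derived DPX-2 line carrying PXR plus a CYP3A4-promoter luciferase reporter; cells plated 5 hr, compound-exposed 24 hr at 37C. CYP3A4 activity probed with 3uM (final) Luciferin-IPA for 3hr, then luciferase read after One-Glo.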

Experiment [8] shares this target. Briefly: Human pregnane X receptor (PXR) activation by small molecules, qHTS assay (AID 1346985). Further: nearly all actives have a fitted effect of over 40% in size. The method in brief:
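DPX-2 cells (HepG2 co-transfected with a PXR response element and a CYP3A4-promoter luciferase construct) were seeded at 2,000 per well, rested 5 hr at 37C, then exposed to DMSO-dissolved compounds for 24 hr. Activation was read as luciferase luminescence.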

In experiment [9] the target is Acetylcholinesterase (Homo sapiens) (UniProt P22303). Briefly: Acetylcholinesterase (AChE) small molecule antagonists: enzyme-based qHTS assay (AID 1347397; calls by dose curve; further: nearly all actives have a fitted effect of over 55% in size). As to conditions: Potency: AChE enzyme activity inhibition. The method in brief: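 Colorimetric DTNB read-out of thiocholine released from acetylthiocholine by recombinant human AChE (50 mU/mL as dispensed). Compounds were preincubated 30 min at RT before substrate/DTNB addition, with a 10 min RT reaction.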
Sequence of Acetylcholinesterase (Homo sapiens) (P22303 whole entry, looked up): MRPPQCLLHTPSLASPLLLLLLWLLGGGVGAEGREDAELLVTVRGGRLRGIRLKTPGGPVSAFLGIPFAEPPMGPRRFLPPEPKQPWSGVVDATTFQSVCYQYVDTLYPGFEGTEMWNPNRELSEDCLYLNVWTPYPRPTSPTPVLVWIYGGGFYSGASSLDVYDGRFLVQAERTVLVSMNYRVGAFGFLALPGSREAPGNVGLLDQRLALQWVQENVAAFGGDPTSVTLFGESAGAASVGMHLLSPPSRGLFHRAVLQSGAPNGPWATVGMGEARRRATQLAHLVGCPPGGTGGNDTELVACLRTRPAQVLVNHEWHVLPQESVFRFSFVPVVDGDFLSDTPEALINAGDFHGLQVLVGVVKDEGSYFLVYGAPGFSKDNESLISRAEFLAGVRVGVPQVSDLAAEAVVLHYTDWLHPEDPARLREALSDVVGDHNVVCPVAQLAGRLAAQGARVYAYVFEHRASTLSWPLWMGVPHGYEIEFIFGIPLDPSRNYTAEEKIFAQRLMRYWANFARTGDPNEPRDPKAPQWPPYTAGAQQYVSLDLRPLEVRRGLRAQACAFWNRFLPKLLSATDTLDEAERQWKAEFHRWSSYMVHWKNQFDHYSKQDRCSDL

Experiment [10] has the same target. Briefly: Acetylcholinesterase (AChE) small molecule antagonists: fluorescence cell-based qHTS assay (AID 1347398; calls by dose curve; further: nearly all actives have a fitted effect of over 50% in size). The conditions noted are these: Potency: AChE activity. The method in brief:
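SH-SY5Y, 2,000 cells/well, attached overnight; cmpd 30 min 37 C; acetylthiocholine/Thiolite Green cocktail 40 min RT; fluorescence Ex/Em 490/520 nm.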

Experiment [11] has the same target. Briefly: Acetylcholinesterase (AChE) small molecule antagonists: enzyme-based qHTS assay with human liver microsomes (AID 1347399; calls by dose curve; further: nearly all actives have a fitted effect of over 60% in size). The conditions noted are these: Potency: qHTS inhibition. In outline:
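Recombinant human AChE (50 mU/mL in the enzyme mix) and human liver microsomes (0.25 mg/mL final) were preincubated with compound and NADPH (0.25 mg/mL final) for 30 min at 37 C. Acetylthiocholine/DTNB was then added; thiocholine was read colorimetrically after 10 min at room temperature.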

Experiment [12] addresses Cytochrome P450 2C19 (Homo sapiens) (UniProt P33261). Kind of experiment: Cytochrome P450 Family 2 Subfamily C Member 19 (CYP2C19) small molecule antagonists: luciferase reporter qHTS assay (AID 1671197). Further: nearly all actives have a fitted effect of over 65% in size. Further: potency means the concentration at half of the fitted maximal effect. In outline: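 Quantitative high-throughput screen of the Tox21 library using CYP2C19 with proluciferin substrate. Reaction: NADPH regeneration, 37C, 1 h, after 10 min compound preincubation at room temperature. Readout: luminescence.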

Experiment [13] concerns the target Cytochrome P450 2C9 (Homo sapiens) (UniProt P11712). Briefly: Cytochrome P450 Family 2 Subfamily C Member 9 (CYP2C9) small molecule antagonists: luciferase reporter qHTS assay (AID 1671198). Further: nearly all actives have a fitted effect of over 50% in size. Further: potency means the concentration at half of the fitted maximal effect. In outline: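 P450-Glo proluciferin substrate with CYP2C9 enzyme; 10 min RT preincubation, then NADPH regeneration 1 h at 37C; luciferin detection reagent 20 min RT, luminescence in relative luminescence units.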
(A reporter such as luciferase makes a cellular process visible.)

In experiment [14] the target is Cytochrome P450 1A2 (Homo sapiens) (UniProt P05177). Kind of experiment: Cytochrome P450 Family 1 Subfamily A Member 2 (CYP1A2) small molecule antagonists: luciferase reporter qHTS assay (AID 1671199). Further: nearly all actives have a fitted effect of over 50% in size. Further: potency means the concentration at half of the fitted maximal effect. In outline: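 Luminescence readout (relative luminescence units) after luciferin detection reagent, 20 min RT. Preceded by 1 h room-temperature CYP1A2 reaction with NADPH regeneration solution following 10 min compound preincubation with enzyme and proluciferin substrate. Furafylline positive control.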
Sequence of Cytochrome P450 1A2 (Homo sapiens) (P05177 whole entry, looked up): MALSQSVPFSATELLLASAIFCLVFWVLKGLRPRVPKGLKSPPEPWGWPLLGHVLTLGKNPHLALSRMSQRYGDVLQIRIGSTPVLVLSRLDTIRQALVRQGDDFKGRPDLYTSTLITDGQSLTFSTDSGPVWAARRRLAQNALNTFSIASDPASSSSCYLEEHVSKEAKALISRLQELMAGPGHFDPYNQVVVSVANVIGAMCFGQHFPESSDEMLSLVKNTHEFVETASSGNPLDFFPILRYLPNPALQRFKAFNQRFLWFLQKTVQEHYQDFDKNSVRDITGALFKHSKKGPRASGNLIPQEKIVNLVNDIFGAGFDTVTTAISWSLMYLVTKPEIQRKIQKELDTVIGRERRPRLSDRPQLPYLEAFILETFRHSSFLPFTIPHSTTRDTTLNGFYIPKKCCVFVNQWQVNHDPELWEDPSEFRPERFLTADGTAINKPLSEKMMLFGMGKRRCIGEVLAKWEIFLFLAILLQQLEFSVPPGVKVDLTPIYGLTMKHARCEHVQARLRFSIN

The target in experiment [15] is Voltage-gated inwardly rectifying potassium channel KCNH2 (Homo sapiens) (UniProt Q12809). Kind of experiment: Human Ether-a-go-go-Related Gene (hERG) channel small molecule antagonists: fluorescence cell-based qHTS assay (AID 1671200).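 Further: hERG-expressing U2OS cells given a thallium stimulus after FluxOR II dye loading; series mostly up to about 77 µM; nearly all actives have a fitted effect of over 50% in size.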 The method in brief:
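Measured: Tl+ flux via fluorescence (480/540 nm) in hERG-expressing U2OS cells after 1 h dye loading at room temperature.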

The target in experiment [16] is Cytochrome P450 3A4 (Homo sapiens) (UniProt P08684). Kind of experiment: Cytochrome P450 Family 3 Subfamily A Member 4 (CYP3A4) small molecule antagonists: luciferase reporter qHTS assay (AID 1671201). Further: nearly all actives have a fitted effect of over 50% in size. Further: potency means the concentration at half of the fitted maximal effect. In outline:
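Setup: enzyme-substrate mix, compound pin transfer, 10 min RT. Reaction: NADPH regeneration solution, 1 h RT. Readout: detection reagent stops turnover, luminescence measured after 20 min, expressed in relative luminescence units.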

The target of experiment [17] is Acetylcholinesterase (Homo sapiens) (UniProt P22303). Kind of experiment: Acetylcholinesterase (AChE) small molecule antagonists: colormetric cell-based qHTS assay (AID 1347395; calls by dose curve; further: nearly all actives have a fitted effect of over 30% in size). The method in brief: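 Neuroblastoma line SH-SY5Y supplied the enzyme; cells were preincubated with compound for 30 min at 37 C and 5% CO2. Acetylthiocholine with DTNB was then added for 90 min at 37 C, and thiocholine was measured by colour.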

Experiment [18] concerns the target Cytochrome P450 2D6 (Homo sapiens) (UniProt P10635). Kind of experiment: Cytochrome P450 Family 2 Subfamily D Member 6 (CYP2D6) small molecule antagonists: luciferase reporter qHTS assay (AID 1671196). Further: nearly all actives have a fitted effect of over 50% in size. Further: potency means the concentration at half of the fitted maximal effect. The method in brief: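 Luminogenic proluciferin substrate, CYP2D6 enzyme; 10 min RT preincubation with compound, NADPH regeneration system added, 1 h RT. Stop/detection reagent, 20 min RT, luminescence read (RLU). Signal proportional to CYP activity.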
On the % scale 0 is the no-effect control and ±100 the full control effect.

Sequence of Voltage-gated inwardly rectifying potassium channel KCNH2 (Homo sapiens) (Q12809 whole entry, looked up): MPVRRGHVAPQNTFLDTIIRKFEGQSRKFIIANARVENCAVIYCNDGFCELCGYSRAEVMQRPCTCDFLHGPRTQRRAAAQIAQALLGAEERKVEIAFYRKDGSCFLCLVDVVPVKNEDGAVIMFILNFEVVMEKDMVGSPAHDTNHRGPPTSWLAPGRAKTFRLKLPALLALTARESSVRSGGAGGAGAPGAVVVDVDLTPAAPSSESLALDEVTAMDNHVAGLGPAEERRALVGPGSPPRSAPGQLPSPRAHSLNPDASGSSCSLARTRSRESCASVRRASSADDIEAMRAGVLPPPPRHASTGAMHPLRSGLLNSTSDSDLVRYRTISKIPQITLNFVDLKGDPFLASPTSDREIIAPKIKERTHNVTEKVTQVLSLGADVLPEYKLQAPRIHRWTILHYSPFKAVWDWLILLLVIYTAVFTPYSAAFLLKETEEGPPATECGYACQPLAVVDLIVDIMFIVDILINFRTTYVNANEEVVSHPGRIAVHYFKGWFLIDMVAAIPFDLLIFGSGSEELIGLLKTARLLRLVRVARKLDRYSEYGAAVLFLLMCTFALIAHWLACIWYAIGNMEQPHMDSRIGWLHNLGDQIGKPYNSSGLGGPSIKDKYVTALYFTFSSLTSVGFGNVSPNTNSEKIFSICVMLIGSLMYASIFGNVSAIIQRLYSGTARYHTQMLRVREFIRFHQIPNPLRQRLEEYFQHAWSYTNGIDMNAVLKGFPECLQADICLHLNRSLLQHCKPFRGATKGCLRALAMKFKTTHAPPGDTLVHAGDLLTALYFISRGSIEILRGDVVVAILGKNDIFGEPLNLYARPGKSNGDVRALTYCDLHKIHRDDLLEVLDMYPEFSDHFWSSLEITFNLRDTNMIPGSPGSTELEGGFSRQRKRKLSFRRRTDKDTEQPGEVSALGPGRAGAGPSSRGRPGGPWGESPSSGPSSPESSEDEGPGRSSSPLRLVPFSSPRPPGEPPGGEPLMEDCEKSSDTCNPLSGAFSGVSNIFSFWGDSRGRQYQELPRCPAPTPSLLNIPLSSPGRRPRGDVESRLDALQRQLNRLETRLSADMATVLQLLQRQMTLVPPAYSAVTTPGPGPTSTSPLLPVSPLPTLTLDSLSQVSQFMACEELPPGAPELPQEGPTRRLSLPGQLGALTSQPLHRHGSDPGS
Sequence of Cytochrome P450 2C19 (Homo sapiens) (P33261 whole entry, looked up): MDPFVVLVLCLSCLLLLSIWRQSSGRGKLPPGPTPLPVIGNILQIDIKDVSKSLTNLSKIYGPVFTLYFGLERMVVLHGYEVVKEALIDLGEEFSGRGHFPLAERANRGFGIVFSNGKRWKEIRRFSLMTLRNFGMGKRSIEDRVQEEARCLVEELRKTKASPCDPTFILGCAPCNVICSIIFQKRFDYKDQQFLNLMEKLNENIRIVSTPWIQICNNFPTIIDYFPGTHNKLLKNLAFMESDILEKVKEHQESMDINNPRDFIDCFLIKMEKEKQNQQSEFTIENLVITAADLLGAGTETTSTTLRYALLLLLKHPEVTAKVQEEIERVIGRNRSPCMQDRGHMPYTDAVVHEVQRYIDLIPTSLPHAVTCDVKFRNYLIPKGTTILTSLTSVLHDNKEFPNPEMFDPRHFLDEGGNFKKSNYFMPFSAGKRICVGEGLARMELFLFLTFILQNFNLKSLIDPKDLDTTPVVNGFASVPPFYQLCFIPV
Sequence of Cytochrome P450 3A4 (Homo sapiens) (P08684 whole entry, looked up): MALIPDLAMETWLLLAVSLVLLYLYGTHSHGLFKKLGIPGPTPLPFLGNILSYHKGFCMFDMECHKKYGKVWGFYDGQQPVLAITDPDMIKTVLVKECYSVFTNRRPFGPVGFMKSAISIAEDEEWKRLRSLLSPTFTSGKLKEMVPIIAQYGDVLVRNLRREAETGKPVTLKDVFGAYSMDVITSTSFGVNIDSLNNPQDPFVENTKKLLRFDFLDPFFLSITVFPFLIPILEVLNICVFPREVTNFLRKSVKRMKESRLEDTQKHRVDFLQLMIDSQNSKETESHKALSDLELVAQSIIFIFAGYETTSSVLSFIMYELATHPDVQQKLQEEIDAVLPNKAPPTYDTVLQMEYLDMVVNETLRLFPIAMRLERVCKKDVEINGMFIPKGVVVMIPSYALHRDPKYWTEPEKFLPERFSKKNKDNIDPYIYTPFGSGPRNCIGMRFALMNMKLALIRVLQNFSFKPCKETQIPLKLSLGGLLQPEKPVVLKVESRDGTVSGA
Sequence of Cytochrome P450 2C9 (Homo sapiens) (P11712 whole entry, looked up): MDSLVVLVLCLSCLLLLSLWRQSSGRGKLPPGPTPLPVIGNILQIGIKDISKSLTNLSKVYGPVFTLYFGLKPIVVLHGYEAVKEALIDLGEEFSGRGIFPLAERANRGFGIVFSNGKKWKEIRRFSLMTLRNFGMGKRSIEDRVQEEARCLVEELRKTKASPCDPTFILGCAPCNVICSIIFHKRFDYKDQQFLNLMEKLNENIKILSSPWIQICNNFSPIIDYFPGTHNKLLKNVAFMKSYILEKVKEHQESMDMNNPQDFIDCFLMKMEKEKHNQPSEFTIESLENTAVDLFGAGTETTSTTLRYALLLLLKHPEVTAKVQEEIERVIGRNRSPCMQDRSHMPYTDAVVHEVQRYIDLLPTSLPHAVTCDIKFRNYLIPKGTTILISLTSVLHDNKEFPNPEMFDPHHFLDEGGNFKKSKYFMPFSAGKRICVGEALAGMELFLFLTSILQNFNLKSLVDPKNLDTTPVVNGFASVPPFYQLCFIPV
Sequence of Cytochrome P450 2D6 (Homo sapiens) (P10635 whole entry, looked up): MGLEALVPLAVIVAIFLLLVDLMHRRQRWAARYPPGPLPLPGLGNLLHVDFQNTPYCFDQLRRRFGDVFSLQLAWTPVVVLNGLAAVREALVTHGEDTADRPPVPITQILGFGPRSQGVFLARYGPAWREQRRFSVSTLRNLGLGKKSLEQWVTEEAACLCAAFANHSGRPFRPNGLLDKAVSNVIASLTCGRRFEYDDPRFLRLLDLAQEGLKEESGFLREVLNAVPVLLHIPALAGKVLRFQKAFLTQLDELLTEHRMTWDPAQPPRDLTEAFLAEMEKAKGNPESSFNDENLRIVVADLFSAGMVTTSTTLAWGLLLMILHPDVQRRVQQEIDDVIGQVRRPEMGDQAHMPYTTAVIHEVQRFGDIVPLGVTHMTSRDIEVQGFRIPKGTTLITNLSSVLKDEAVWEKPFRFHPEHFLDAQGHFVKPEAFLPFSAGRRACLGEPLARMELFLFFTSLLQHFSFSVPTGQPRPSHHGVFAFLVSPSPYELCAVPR
Sequence of Nuclear receptor subfamily 1 group I member 2 (Homo sapiens) (O75469 whole entry, looked up): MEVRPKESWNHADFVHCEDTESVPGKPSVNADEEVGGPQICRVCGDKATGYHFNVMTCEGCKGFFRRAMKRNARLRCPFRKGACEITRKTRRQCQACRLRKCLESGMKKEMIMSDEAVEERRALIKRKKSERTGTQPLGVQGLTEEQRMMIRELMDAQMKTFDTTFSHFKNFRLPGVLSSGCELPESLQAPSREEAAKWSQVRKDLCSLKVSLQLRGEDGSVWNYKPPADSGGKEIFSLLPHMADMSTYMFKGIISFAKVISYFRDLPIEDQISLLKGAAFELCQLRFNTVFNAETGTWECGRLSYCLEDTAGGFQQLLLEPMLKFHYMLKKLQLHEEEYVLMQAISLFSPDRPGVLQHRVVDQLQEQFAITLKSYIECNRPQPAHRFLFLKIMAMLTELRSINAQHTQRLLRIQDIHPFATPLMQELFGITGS

Take `O=[N+]([O-])c1ccc(F)c([N+](=O)[O-])c1`: the Potency result in experiment [1], in experiment [3], in experiment [5], in [7], in experiment [8] and in experiment [9] was “inactive” in each case. Also, the Potency entry in [10], in experiment [11], in experiment [12], in experiment [14], in experiment [15] and in experiment [16] was “inactive” in each case. Further, the figures for the Potency in experiment [2], in experiment [4] and in experiment [13] were 24.6 µM (active), 27.6 µM (active) and 32 µM (active), respectively. In addition, the max activation in experiment [6] was -9.38% (inactive).
On to `N#Cc1ccc(Cl)cc1`, for which the Potency result in experiment [1], in experiment [2], in experiment [3], in experiment [4], in experiment [5] and in experiment [17] was “inactive” each time. Besides, the Potency entry in [9], in [10], in experiment [11], in [18], in [12] and in experiment [13] was “inactive” each time. The Potency result in experiment [14], in experiment [15] and in experiment [16] was “inactive” each time.
For `CC1CC(CC2CCC(N)C(C)C2)CCC1N` (stereo not given), the Potency entry in experiment [1], in [2], in experiment [3], in experiment [4], in experiment [5] and in [17] was “inactive” each time. The Potency result in experiment [9], in experiment [10], in [11], in [12], in [13] and in experiment [15] was “inactive” each time. Also, the Potency is 12.8 µM (active) in experiment [18], 32.2 µM (active) in [14] and 2.87 µM (active) in experiment [16].
As for `C=CCC1([C@H](C)CCC)C(=O)NC(=O)NC1=O`, the Potency result in [1], in experiment [2], in experiment [3], in experiment [4], in experiment [5] and in [17] was “inactive” each time. The Potency result in experiment [9], in experiment [10], in [11], in [18], in experiment [12] and in experiment [14] was “inactive” each time. For the same molecule, the Potency entry in [15] was “inactive”. The Potency in experiment [16] was 31.4 µM (active).
Regarding `CN1C(=O)NC(=O)C(C)(C2=CCCCC2)C1=O` (stereo not given), the Potency entry in experiment [1], in [2], in experiment [3], in experiment [4], in experiment [5] and in experiment [7] was “inactive” in each case. The Potency entry in [8], in experiment [17], in experiment [9], in [10], in [11] and in experiment [18] was “inactive” each time. Also, the Potency entry in experiment [12], in experiment [13], in [14], in [15] and in [16] was “inactive” in each case. The max activation in [6] is -1.51% (inactive) and -2.62% (inactive).
For the molecule `ClC=C(Cl)Cl`, the Potency result in experiment [1], in [2], in experiment [3], in experiment [4], in experiment [5] and in experiment [7] was “inactive” in each case. In addition, the Potency entry in experiment [8], in experiment [17], in experiment [9], in experiment [10], in [11] and in experiment [18] was “inactive” throughout. For the same molecule, the Potency entry in [12], in [13], in experiment [14], in experiment [15] and in [16] was “inactive” each time. Also, in experiment [6], the max activation was -0.508% (inactive).
`CCCCOC(=O)c1ccccc1C(=O)OCc1ccccc1`: the Potency result in experiment [1], in experiment [2], in experiment [3], in experiment [4], in [17] and in experiment [9] was “inactive” each time. Also, the Potency entry in experiment [10], in [11] and in [16] was “inactive” throughout. The Potency entry is “inactive and 21.7 µM (active)” in experiment [5]; “inactive and 71 µM (active)” in [18]; 1.78 µM (active) and 1.12 µM (active) in [12]; 8.92 µM (active) and 10 µM (active) in experiment [13]; 15.9 µM (active) and 12.7 µM (active) in experiment [14].
